From PubChem BioAssay
In the library only some 3.2% were active in any assay of this set; here they are far more common.
DSG3 Ab inh: inhibitors of pemphigus antibody binding to human desmoglein-3; P32926; DSG3-coupled beads, scFv-anti-DSG3-GFP binding, flow cytometry; hits give low values; binding (percent of control), % at 10 µM; 310,000 tested, 0.48% active; AID 588358;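 active = binding more than 3 SD below its plate's average and above zero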;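 also: hits lower antibody fragment binding to DSG3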
Target sequence (P32926 whole entry, looked up, the tested form may be a part): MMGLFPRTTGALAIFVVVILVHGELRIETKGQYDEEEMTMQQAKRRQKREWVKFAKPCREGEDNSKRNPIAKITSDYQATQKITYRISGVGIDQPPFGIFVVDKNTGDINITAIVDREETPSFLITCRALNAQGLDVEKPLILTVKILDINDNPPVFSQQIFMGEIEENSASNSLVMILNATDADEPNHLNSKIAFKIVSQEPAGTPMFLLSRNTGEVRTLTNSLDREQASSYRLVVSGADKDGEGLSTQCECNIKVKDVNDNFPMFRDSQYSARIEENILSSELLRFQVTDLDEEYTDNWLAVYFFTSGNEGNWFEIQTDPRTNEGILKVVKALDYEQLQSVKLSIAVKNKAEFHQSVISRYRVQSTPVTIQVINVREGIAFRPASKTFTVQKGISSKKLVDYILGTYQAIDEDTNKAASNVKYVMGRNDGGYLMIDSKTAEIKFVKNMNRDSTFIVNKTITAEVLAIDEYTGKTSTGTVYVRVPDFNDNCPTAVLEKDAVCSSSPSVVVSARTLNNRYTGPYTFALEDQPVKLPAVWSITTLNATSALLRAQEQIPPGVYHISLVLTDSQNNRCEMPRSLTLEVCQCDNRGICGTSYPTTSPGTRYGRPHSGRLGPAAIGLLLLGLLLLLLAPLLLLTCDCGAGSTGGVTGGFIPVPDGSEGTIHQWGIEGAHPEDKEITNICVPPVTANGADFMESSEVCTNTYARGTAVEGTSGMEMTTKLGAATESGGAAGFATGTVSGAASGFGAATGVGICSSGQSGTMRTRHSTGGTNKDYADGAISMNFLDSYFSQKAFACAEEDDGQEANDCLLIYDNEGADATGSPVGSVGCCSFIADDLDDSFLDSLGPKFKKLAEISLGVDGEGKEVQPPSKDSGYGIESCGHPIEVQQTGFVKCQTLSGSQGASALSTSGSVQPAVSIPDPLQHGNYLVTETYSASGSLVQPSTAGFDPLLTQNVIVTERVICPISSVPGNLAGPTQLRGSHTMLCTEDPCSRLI
NadD inh: blocks S. aureus nicotinate mononucleotide adenylyltransferase | purified NadD enzyme, colorimetric absorbance read-out | inhibition, % at 20 µM | 360,000 tested, 0.78% active | AID 602399; in the data active = inhibition above about 26%
MsrA inhibitor: inhibits bovine methionine sulfoxide reductase A; purified bovine MsrA, absorbance read-out; inhibition, % at 15.5 µM; 360,000 tested, 0.75% active; in the data active = inhibition above about 4.5%;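 also: 0% = vehicle wells with enzyme and 100% = reference inhibitor wells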
MsrA act: bovine methionine sulfoxide reductase A activation; 360,000 tested, 0.3% active; activation, % at 10.6 µM; purified bovine MsrA, absorbance read-out; in the data active = activation above about 7.5%;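 also: 0% = vehicle and 100% = reference activator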
rCAG binder: molecules binding r(CAG) RNA repeats. r(CAG) RNA repeat, TO-PRO-1 dye displacement fluorescence. AID 651821. inhibition, % at 3 µM. 370,000 tested, 1.3% active;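 active = inhibition above the plate cutoff, the mean of all test compounds on that plate plus 3 SD, cut at about 35% in these data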;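 also: 0% = DMSO alone and 100% = 100 µM mitoxantrone as full dye displacement; higher means more dye released from RNA so lower well fluorescence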
DAGLB inh: blocks human DAGLB lipase activity | AID 504411 | 340,000 tested, 0.059% active | inhibition, % at 5.17 µM | HEK293T DAGLB membrane lysate, EnzChek fluorogenic substrate; in the data active = inhibition above about 34%;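 also: 0% = enzyme with vehicle and 100% = wells lacking enzyme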
rCAG bind conf: r(CAG) RNA repeat binding, confirmation. shares compounds with rCAG binder. TO-PRO-1 dye displacement fluorescence. inhibition, % at 3 µM. 4,300 tested, 70% active;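 active = inhibition above a per-plate cutoff, the mean inhibition of sample wells plus 3 SD, cut at about 35% in these data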;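 also: loss of TO-PRO-1 fluorescence as compound displaces dye from 1x1 AA loop RNA; 0% = DMSO only wells and 100% = 100 µM mitoxantrone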
DNA CAG counter: disrupts DNA CAG TO-PRO-1 complex, flagging rCAG hits; shares compounds with rCAG binder; d(CAG) DNA oligo TO-PRO-1 dye displacement, fluorescence; inhibition, % at 3 µM; 4,300 tested, 94% active;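 active = inhibition above its plate's cutoff, the mean test-well inhibition plus 3 SD, cut at about 4.8% in these data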;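 also: 0% = DNA dye mix with DMSO and 100% = 100 µM mitoxantrone; hits displace the dye from DNA and so lower well fluorescence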
dCAG dye DR: DNA CAG dye complex inhibition, dose response counter-screen | shares compounds with rCAG binder | DNA CAG/GTC duplex TO-PRO-1 dye displacement fluorescence | IC50, µM | 250 tested, 20% active | AID 686960; in the data active = IC50 below about 10 µM
The depositor's hits bear a star; i = inactive; . = no result shown.

SMILES	DSG3 Ab inh	NadD inh	MsrA inhibitor	MsrA act	rCAG binder	DAGLB inh	rCAG bind conf	DNA CAG counter	others
CN=c1scc(-c2ccccc2F)n1/N=C/c1ccc(O)c(O)c1O	89	23	1	-6	41*	7	56*	25*
CCOc1ccc(C(=O)/C=C/Nc2ccc(S(=O)(=O)Nc3onc(C)c3C)cc2)cc1	99	9	1	-14	42*	9	64*	25*
Cc1ccc(S(=O)(=O)N(CC(=O)Nc2ccccc2C(=O)O)c2ccc(Cl)cc2)cc1	99	6	-2	-2	62*	13	58*	18*
Cc1ccc(C(C)C)c(OCc2ccc(C(=O)N/N=C/c3ccc(O)cc3O)cc2)c1	106	14	1	-7	38*	1	32	15*
COC(=O)[C@]12C[C@H](CC(=O)NCc3ccc(C)o3)C(=O)N(CCc3ccc(OC)c(OC)c3)C1=C[C@H](C(C)(C)C)O[C@@H]2C	.	.	.	.	3	.	.	.
Cc1oc2c(C)c3oc(=O)c(CCC(=O)N4CCC(C(=O)NCCC(=O)O)(c5ccccc5)CC4)c(C)c3cc2c1C	99	1	3	-4	35*	1	58*	16*
S=c1[nH]nc(-c2cc(-c3ccccc3)n[nH]2)n1/N=C/c1cccc2ccccc12	.	.	.	.	79*	.	78*	40*
Cc1cccc(NC(=O)c2ncn3c2C(=O)N[C@H](C)C3)c1	.	-6	0	-6	3	.	.	.
CCCCCCCCN1C(=O)[C@@H](CC(=O)N2CCC(c3ccccc3)CC2)C[C@@]2(C(=O)OC)C1=C[C@H](C(C)C)O[C@@H]2C1CC1	.	.	.	.	18	.	.	.
NC(=O)c1cccc(-c2coc3c(C(=O)NC4CCCCC4)cccc23)c1	.	-6	1	-3	5	.	.	.
CN(C)[C@H]1CCN(c2ccc3c(c2)O[C@H]2CCN(C2)S3(=O)=O)C1	.	.	.	.	5	.	.	.
O=C(CC1S/C(=N/N=C/c2c[nH]c3ccccc23)NC1=O)Nc1ccccc1 (stereo unspecified)	100	2	4	-6	60*	0	45*	15*
CCOc1ccc(NC(=S)NNC(=S)Nc2cccc(C(F)(F)F)c2)cc1	112	4	2	-1	38*	9	55*	22*
O=C(NC(Cc1ccccc1)C(=O)O)/C(=C\c1ccco1)NC(=O)c1ccc(Br)cc1 (stereo unspecified)	110	6	3	-2	37*	5	34	8.2*
Cc1ccccc1S(=O)(=O)NC(=O)C1(C)CCN1C(=O)CC(c1ccccc1)c1ccccc1 (stereo unspecified)	.	0	-2	0	47*	.	33	7.0*
Cc1ccc(S(=O)(=O)NC(=O)c2ccc(-c3ccc(C)c4ccccc34)o2)cc1	101	6	2	-8	77*	9	73*	28*	dCAG dye DR=8.4*
S=c1[nH]nc(Cc2sc(-c3ccccc3)nc2-c2ccccc2)o1	.	2	1	-1	61*	13	47*	17*
COC(=O)c1sc(-c2ccc(Cl)cc2)cc1NC(=O)COCC(=O)O	.	-10	3	-4	46*	5	52*	12*	dCAG dye DR=i
O=C(CC1S/C(=N/N=C/c2c[nH]c3ccc(OCc4ccccc4)cc23)NC1=O)Nc1ccccc1 (stereo unspecified)	95	16	4	-14	40*	6	50*	27*
CSc1nsc(N/N=C/c2ccccc2)c1C#N	99	-5	1	-4	23	-4	.	.
COc1ccc2oc(C(=O)NC(C)c3ccccn3)c(C)c2c1 (stereo unspecified)	85	2	-1	-5	8	-4	.	.
CC[C@H](C)[C@H]1CNC(=S)N1CC1CCN(CCC23CC4CC(CC(C4)C2)C3)CC1	101	7	1	0	0	0	.	.
Cc1ccc(-c2cnc(C(O)c3ccc(Cl)cc3C)[nH]2)cc1 (stereo unspecified)	.	-4	0	-4	0	.	.	.
Cc1ccc(-c2nc(=O)[nH]c3ccccc23)cc1	108	-10	0	-2	1	-2	.	.
O=C1C(=Cc2cn(-c3ccccc3)nc2-c2ccc(OCc3ccccc3F)cc2)SC(=S)N1CCS(=O)(=O)O	.	30*	1	-9	72*	.	65*	45*
SMILES	DSG3 Ab inh	NadD inh	MsrA inhibitor	MsrA act	rCAG binder	DAGLB inh	rCAG bind conf	DNA CAG counter	others
COc1ccc(-c2sc(C(=O)c3ccc(Cl)cc3Cl)cc2CC(=O)O)cc1	130	-7	4	-1	54*	6	56*	17*
COCCNC(=O)C1Nc2ccc(OC(F)(F)F)cc2C2C=CCC12 (stereo unspecified)	98	-4	0	-1	29	9	.	.
COc1cc(/C=C2\SC(=S)N(CCCCC(=O)O)C2=O)ccc1OS(=O)(=O)c1ccc(C)cc1	87	23	-1	-4	79*	10	80*	44*
COc1ccc(C2CC(=O)C3=C(C2)Nc2ccccc2N(C(C)=O)C3c2ccco2)cc1 (stereo unspecified)	96	-3	3	-12	3	2	.	.
COc1ccc(OCC(=O)Nc2cccc(C(=O)Nc3ccccc3C(=O)O)c2)cc1	98	1	1	0	51*	3	62*	17*
COc1cc(CN2C[C@@H](CO)O[C@@H](n3cnc4c(N(C)C(C)C)ncnc43)C2)cc(OC)c1OC	.	5	0	-2	-1	.	.	.
O=C(Nc1cccc(C(=O)O)c1)/C(=C/c1cccc([N+](=O)[O-])c1)NC(=O)c1cccc(Br)c1	115	4	0	-9	47*	4	22	4.8*
Cc1cccc2sc(NNC(=O)c3ccc(S(=O)(=O)N4CCCC(C)C4)cc3)nc12 (stereo unspecified)	101	23	-1	-1	53*	0	45*	19*
Cc1nn(-c2ccc(F)cc2)c(Cl)c1/C=C(/CC(=O)O)c1nc2ccccc2s1	.	6	2	-3	51*	6	43*	13*
O=C(O)CN1C(=O)/C(=C\c2ccc(OC(=O)c3ccco3)cc2)SC1=S	110	2	1	-3	25	6	.	.
COc1ccccc1NC(=S)N/N=C/c1ccc(O)cc1	100	-5	4	-7	12	-4	.	.
CN=c1scc(-c2ccccc2F)n1/N=C/c1ccc[nH]1	121	9	2	-4	10	3	.	.
COC(=O)[C@H](C(C)C)N1CCc2nnn(Cc3ccccc3)c2-c2cc(F)ccc2S1(=O)=O	.	.	.	.	-3	.	.	.
